Screening results as filed in PubChem.
This excerpt belongs to a sample that is enriched for hits.
miR-122 inh: miR-122 suppressors via Renilla sensor increase, primary screen, cell-based, Huh7 psiCHECK-miR122, Renilla luciferase, single point; 340,000 compounds, 0.14% hits; activation, % at 12.5 µM; 48 h;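 active = mean activation of 30% or more, with every replicate also reaching 30%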;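 note: 0% = median of neutral control wells and 100% = median of positive control wells; higher luciferase signal means stronger suppression of miR-122 activity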
An asterisk follows results filed as active.

SMILES	miR-122 inh
COCC#Cc1cnc2c(c1)C(=O)N([C@@H](C)CO)C[C@H](C)[C@H](CN(C)Cc1ccccc1)O2	-0.3
COc1ccc(S(=O)(=O)N(C)C[C@@H]2Oc3cc(-c4ccccc4OC)ccc3S(=O)(=O)N([C@@H](C)CO)C[C@H]2C)cc1	0.3
CC(C)N1C(=O)CC(Nc2ccc(N3CCOCC3)cc2)C1=O (stereo not drawn)	-182.9
C[C@H](CO)N1C[C@H](C)[C@H](CN(C)S(=O)(=O)c2ccc(Cl)cc2)Oc2ccc(NC(=O)Nc3ccc(C(F)(F)F)cc3)cc2CC1=O	-94.1
Cc1noc(C)c1NC(=O)N(C)C[C@@H]1Oc2ncc(C#Cc3ccc(F)cc3)cc2C(=O)N([C@H](C)CO)C[C@@H]1C	6.0
C[C@H](CO)N1C[C@H](C)[C@H](CN(C)Cc2ccc(C(=O)Nc3ccccc3N)cc2)Oc2ccc(NC(=O)Nc3ccc(F)cc3)cc2CC1=O	-267.3
C[C@@H]1CCCCO[C@H](CN(C)CC2CCCCC2)[C@H](C)CN([C@@H](C)CO)C(=O)c2cc(NC(=O)Nc3ccc(C(F)(F)F)cc3)ccc2O1	31.7*
C[C@H](O)C#Cc1cnc2c(c1)C(=O)N([C@@H](C)CO)C[C@H](C)[C@@H](CN(C)Cc1cncnc1)O2	-5.9
C[C@H]1CN([C@@H](C)CO)C(=O)c2cc(/C=C/c3ccccc3)cnc2O[C@@H]1CN(C)Cc1ccccc1F	6.8
C[C@@H]1CN([C@H](C)CO)S(=O)(=O)c2ccc(-c3ccncc3)cc2O[C@H]1CN(C)Cc1ccccc1	-7.8
O=C(Nc1ccccc1)N1C[C@H]2[C@@H](c3ccccc31)[C@@H](CO)N2C(=O)c1ccccn1	-132.1
C[C@@H]1CN([C@@H](C)CO)S(=O)(=O)c2ccc(Br)cc2O[C@H]1CN(C)C(=O)c1ccc2c(c1)OCO2	-5.6
CNC[C@@H]1Oc2cc(C#Cc3cccc(F)c3)ccc2S(=O)(=O)N([C@@H](C)CO)C[C@H]1C	1.5
O=CN1CCN(C(=O)c2ccccc2F)CC1	33.9*
COc1ccc(C#Cc2ccc([C@@H]3[C@H](CO)N4CCCCN(C(=O)Nc5ccccc5)C[C@@H]34)cc2)cc1	36.0*
C[C@H](CO)N1C[C@H](C)[C@H](CN(C)C(=O)Nc2cccc3ccccc23)Oc2ncc(-c3cc4ccccc4o3)cc2C1=O	3.4
C[C@H](CO)N1C[C@H](C)[C@@H](CN(C)C(=O)C2CCOCC2)Oc2cc(C#Cc3ccncc3)ccc2S1(=O)=O	33.6*
Cc1ccc(-c2ccc3c(c2)O[C@@H](CN(C)C(=O)NC(C)C)[C@H](C)CN([C@H](C)CO)S3(=O)=O)cc1	-27.7
COc1cccc(-c2cnc3c(c2)C(=O)N([C@H](C)CO)C[C@H](C)[C@H](CN(C)Cc2cccc(C(F)(F)F)c2)O3)c1	0.5
C[C@H](CO)N1C[C@H](C)[C@H](CN(C)C(=O)C2CCOCC2)Oc2cc(-c3ccc(C(=O)N(C)C)cc3)ccc2S1(=O)=O	4.5
C[C@H](CO)N1C[C@H](C)[C@@H](CN(C)Cc2ccccn2)Oc2cc(-c3cncnc3)ccc2S1(=O)=O	5.9
COc1cccc(NC(=O)N(C)C[C@H]2Oc3cc(-c4cccc(C(=O)N(C)C)c4)ccc3S(=O)(=O)N([C@@H](C)CO)C[C@@H]2C)c1	-43.9
C[C@H]1CN([C@@H](C)CO)C(=O)c2cc(C#Cc3cccc(F)c3)cnc2O[C@@H]1CN(C)CC1CCOCC1	3.9
COc1ccc(-c2c(-c3ccccc3)c(C(=O)C(=O)NCCCN(C)C)n3ccc4cc(OC)c(OC)cc4c23)cc1OC	37.5*
C[C@@H]1CCCCO[C@@H](CN(C)CC2CCCCC2)[C@@H](C)CN([C@H](C)CO)C(=O)c2cc(NC(=O)CCC(F)(F)F)ccc2O1	-103.8
SMILES	miR-122 inh
CCOc1ccc(-c2nnc(SCC(=O)Nc3ccc4c(c3)c3ccccc3n4CC)n2N)cc1	53.6*
CCS(=O)(=O)Nc1ccc2c(c1)C(=O)N(C)C[C@@H](OC)[C@H](C)CN(CC1CCCC1)[C@H](C)CO2	38.0*
C[C@@H]1CN([C@@H](C)CO)C(=O)Cc2cc(NC(=O)C3CCCCC3)ccc2O[C@H]1CN(C)Cc1ccncc1	2.8
C[C@@H]1CN([C@H](C)CO)C(=O)c2cc(C#Cc3ccccc3)cnc2O[C@H]1CN(C)C(=O)c1ccccn1	4.6
CCn1c(SCC(=O)Nc2ccc(N3CCOCC3)cc2)nnc1-c1ccc(OC)cc1	-141.6
CCCC(=O)Nc1ccc2c(c1)C(=O)N(C)C[C@@H](OC)[C@@H](C)CN[C@@H](C)CO2	0.2
COc1ccc(C(=O)Nc2ccc3c(c2)OC[C@@H](C)N(C)C[C@@H](C)[C@H](OC)CN(C)C3=O)cc1	-5.3
CO[C@H]1CN(C)C(=O)c2ccc(NC(=O)Nc3ccccc3)cc2OC[C@@H](C)N(C(C)=O)C[C@H]1C	-2.4
C[C@H]1CN([C@@H](C)CO)S(=O)(=O)c2ccc(-c3ccc(C(=O)N(C)C)cc3)cc2O[C@H]1CN(C)C	4.8
C[C@@H]1CN([C@@H](C)CO)S(=O)(=O)c2ccc(C#Cc3ccncc3)cc2O[C@H]1CN(C)C(=O)C1CCCCC1	6.6
C[C@H](CO)N1C[C@H](C)[C@H](CN(C)C(=O)Nc2ccc(F)cc2)Oc2ncc(C#CCC3CCCC3)cc2C1=O	-10.6
